In the supplement of paper PMC12819154, “High-throughput peptide-centric local stability assay extends protein–ligand identification to membrane proteins, tissues and bacteria” (Nature Structural & Molecular Biology, 2025):

compound: Nc1ncnc2c1ncn2[C@@H]1O[C@H](COP(=O)(O)OP(=O)(O)OP(=O)(O)O)[C@@H](O)[C@H]1O [adenosine 5'-triphosphate]; test: log2 fold change of tryptic peptide abundance, ligand vs vehicle (limited proteolysis) (log2 ratio); higher = more trypsin-susceptible (destabilized); details: ligand concentration: 5 mM; sample: E. coli desalted lysate; replicate design: treated before aliquoting
Method: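 HT-PELSA: desalted E. coli K-12 BW25113 lysate (with 12 mM MgCl2) incubated with 5 mM ATP (pH 7) or water for 30 min at 25 C, then a 4 min trypsin pulse at 22 C. Peptides were quantified by DIA-MS (4 replicates). Value is the peptide log2 fold change (treated/control); negative = stabilized. Scale: negative = ligand-stabilized region.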
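Further: lysate desalted by size exclusion to strip endogenous ATP, peptide intensities built from DIA-NN precursor signals, and peptides missing any value discarded before comparison.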

Chain of UniProt P0AG16 (P0AG16 whole entry): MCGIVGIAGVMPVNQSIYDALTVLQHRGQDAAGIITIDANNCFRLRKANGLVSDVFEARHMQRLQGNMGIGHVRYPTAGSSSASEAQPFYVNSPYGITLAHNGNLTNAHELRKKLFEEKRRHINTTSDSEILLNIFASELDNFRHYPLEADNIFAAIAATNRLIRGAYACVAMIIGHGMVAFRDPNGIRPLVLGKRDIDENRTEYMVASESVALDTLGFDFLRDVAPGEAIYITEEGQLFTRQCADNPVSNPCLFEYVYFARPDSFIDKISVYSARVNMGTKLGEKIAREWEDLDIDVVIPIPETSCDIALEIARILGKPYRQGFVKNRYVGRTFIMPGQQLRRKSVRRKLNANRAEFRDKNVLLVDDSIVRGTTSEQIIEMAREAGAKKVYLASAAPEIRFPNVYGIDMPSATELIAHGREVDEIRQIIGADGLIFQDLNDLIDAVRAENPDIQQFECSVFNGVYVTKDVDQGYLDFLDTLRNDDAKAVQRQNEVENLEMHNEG
Chain of UniProt P77756 (P77756 whole entry): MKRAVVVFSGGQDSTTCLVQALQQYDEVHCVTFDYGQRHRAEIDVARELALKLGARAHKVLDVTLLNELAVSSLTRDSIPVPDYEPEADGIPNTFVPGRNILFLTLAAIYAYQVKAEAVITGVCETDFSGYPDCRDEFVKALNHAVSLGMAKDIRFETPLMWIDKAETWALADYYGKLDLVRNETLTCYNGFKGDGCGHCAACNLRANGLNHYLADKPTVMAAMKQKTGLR
Chain of UniProt P76187 (P76187 whole entry): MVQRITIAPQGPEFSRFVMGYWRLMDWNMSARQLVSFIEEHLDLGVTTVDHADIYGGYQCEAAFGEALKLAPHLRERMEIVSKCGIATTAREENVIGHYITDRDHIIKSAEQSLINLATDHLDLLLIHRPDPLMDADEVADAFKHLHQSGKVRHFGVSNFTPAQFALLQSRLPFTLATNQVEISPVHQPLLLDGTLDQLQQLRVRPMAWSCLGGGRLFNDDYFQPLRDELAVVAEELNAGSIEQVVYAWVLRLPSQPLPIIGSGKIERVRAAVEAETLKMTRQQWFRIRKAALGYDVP
Chain of UniProt P0A7D4 (P0A7D4 whole entry): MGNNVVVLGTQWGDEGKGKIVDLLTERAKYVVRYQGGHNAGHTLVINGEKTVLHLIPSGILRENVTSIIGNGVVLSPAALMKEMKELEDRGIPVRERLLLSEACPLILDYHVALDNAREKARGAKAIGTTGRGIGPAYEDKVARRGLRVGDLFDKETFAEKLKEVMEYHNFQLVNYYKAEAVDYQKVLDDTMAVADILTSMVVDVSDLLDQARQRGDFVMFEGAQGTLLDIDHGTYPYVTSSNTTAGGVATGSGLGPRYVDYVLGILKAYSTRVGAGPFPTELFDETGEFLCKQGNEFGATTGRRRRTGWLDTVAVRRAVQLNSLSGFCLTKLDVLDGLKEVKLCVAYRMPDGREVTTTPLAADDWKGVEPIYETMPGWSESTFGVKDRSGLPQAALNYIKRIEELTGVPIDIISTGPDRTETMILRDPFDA
Chain of UniProt P37025 (P37025 whole entry): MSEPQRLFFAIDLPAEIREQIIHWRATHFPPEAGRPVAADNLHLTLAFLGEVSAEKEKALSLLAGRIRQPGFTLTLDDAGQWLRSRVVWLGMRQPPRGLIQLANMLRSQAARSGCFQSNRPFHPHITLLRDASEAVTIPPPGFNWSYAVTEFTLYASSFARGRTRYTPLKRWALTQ
Chain of UniProt P76226 (P76226 whole entry): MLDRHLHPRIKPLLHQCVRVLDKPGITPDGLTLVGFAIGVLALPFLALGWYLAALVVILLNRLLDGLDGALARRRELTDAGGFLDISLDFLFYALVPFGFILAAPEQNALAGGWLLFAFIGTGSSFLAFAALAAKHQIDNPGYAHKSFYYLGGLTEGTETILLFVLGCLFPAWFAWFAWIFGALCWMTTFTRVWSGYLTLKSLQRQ
Chain of UniProt P05041 (P05041 whole entry): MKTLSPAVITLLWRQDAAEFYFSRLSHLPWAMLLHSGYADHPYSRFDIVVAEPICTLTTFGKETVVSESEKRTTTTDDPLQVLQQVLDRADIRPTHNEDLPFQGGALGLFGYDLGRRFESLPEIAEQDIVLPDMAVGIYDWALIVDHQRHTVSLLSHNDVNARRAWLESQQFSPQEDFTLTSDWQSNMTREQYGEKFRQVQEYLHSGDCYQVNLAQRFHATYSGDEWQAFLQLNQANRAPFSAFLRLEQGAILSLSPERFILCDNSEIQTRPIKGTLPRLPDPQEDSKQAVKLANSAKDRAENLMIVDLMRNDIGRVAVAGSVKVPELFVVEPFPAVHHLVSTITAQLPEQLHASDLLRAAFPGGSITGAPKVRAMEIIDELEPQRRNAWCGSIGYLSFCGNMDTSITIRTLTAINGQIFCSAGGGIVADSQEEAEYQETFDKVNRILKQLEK
Chain of UniProt P15043 (P15043 whole entry): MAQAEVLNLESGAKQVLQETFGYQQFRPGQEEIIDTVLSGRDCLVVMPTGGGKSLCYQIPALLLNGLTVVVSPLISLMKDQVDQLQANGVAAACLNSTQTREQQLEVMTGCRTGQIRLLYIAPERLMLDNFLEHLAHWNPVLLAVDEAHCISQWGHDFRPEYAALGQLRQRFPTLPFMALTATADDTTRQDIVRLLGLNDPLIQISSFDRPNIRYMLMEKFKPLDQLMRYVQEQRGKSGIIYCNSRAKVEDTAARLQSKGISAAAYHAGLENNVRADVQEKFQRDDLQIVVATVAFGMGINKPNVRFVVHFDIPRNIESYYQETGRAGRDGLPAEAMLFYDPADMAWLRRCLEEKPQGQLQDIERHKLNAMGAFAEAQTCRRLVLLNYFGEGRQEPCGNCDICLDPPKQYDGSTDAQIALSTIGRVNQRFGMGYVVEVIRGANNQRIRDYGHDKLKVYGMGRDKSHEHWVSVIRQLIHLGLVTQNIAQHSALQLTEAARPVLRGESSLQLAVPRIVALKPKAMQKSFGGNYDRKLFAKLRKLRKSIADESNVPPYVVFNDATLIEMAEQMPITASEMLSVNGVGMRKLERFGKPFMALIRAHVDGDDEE
Chain of UniProt P37188 (P37188 whole entry): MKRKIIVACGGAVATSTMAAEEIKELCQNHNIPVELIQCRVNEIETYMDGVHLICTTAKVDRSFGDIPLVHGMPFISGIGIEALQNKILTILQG

“UniProt P77756 (peptide sequence: HRAEIDVAR, peptide start residue: 39)” was tested. Which log2 fold change did it give?
Its log2 fold change is -2.3.

For “UniProt P76187 (peptide sequence: HFGVSNFTPAQFALLQSR, peptide start residue: 154)”, which log2 fold change is on record?
The log2 fold change was -0.944.

“UniProt P37188 (peptide sequence: VNEIETYMDGVHLICTTAKVDR, peptide start residue: 41)” was tested. Which log2 fold change did it give?
Its log2 fold change is 0.402.

For “UniProt P0AG16 (peptide sequence: TFIMPGQQLR, peptide start residue: 334)”, which log2 fold change is on record?
Its log2 fold change is -0.26.

With “UniProt P37025 (peptide sequence: VVWLGMR, peptide start residue: 87)” as the target, how does the log2 fold change read?
The log2 fold change was -0.685.

For “UniProt P0A7D4 (peptide sequence: EMKELEDR, peptide start residue: 83)”, which log2 fold change is on record?
Its log2 fold change is -1.78.

Which log2 fold change does the source give for “UniProt P15043 (peptide sequence: FGKPFMALIR, peptide start residue: 591)” here?
Its log2 fold change is 0.672.

For “UniProt P76226 (peptide sequence: IKPLLHQCVR, peptide start residue: 10)”, which log2 fold change is on record?
Its log2 fold change is -1.62.

How did the log2 fold change turn out when “UniProt P05041 (peptide sequence: APFSAFLR, peptide start residue: 239)” was run?
The log2 fold change was 0.459.
